High-throughput results as filed in PubChem.
Mtb FBA inh – Mtb fructose-bisphosphate aldolase inhibition | P9WQA3 | purified M. tuberculosis FBA, fluorescence read-out | inhibition, % at 1 µM | actives 2.3% (n = 360,000) | AID 588726; in the data active means inhibition above about 27%
RecA splice inh – inhibitors of M. tuberculosis RecA intein splicing. P9WHJ3. cell-free RecA intein splicing, fluorescence. inhibition, % (no concentration beside the values). actives 0.75% (n = 290,000); in the data active means inhibition above about 30%
Target sequence (P9WHJ3 whole entry, looked up, canonical isoform): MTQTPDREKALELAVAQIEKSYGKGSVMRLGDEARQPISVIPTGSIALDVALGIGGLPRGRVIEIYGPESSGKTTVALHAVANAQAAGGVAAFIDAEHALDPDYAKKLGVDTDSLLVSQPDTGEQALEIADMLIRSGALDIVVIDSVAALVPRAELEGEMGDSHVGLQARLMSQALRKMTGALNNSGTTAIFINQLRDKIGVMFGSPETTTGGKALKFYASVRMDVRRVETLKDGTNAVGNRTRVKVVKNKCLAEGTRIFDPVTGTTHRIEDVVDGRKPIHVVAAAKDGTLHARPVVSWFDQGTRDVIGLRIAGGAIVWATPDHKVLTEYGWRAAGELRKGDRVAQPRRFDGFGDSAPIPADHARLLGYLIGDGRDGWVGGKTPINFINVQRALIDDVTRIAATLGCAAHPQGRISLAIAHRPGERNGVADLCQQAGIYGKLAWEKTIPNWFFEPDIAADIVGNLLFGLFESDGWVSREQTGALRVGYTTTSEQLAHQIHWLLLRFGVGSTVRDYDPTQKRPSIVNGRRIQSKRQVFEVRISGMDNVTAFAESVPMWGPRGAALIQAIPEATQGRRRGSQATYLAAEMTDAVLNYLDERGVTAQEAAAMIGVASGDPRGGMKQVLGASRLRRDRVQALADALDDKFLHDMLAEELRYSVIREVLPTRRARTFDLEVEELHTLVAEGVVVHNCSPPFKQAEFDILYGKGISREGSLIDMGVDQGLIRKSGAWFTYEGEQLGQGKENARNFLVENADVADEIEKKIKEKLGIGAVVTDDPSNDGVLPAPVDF
Mtb bLac sens – beta-lactam sensitization of Mtb H37Rv; inhibition, % at 25 µM; actives 0.27% (n = 330,000); M. tuberculosis H37Rv growth with meropenem, percent inhibition; call rule not given here;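 further: growth measured after seven days incubation then overnight dye step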
CCHFV vOTU inh – CCHFV vOTU protease inhibition; Pep-AMC fluorescence; inhibition, % at 11.5 µM; actives 0.55% (n = 370,000); AID 651958
GDH-TPI inh – inhibits GDH-TPI coupling enzymes, artifact for Mtb FBA screen | GDH-TPI coupled enzyme counterscreen, NADH absorbance | inhibition, % at 4.8 µM | actives 1.2% (n = 360,000)
Large screens that a line does not name were inactive. The list is not random: actives were taken first. Their share in the collection is about 4.2%. Unless noted, no stated cut-off is given here; in the data, active means inhibition above about 30%; inactive means the rest.

CCOCCC(=O)Nc1ccc2c(c1)c(=O)n(C)n2C/C=C/c1ccccc1	Mtb FBA inh 113.1 (no result: RecA splice inh, Mtb bLac sens)
Cc1ccc(-n2c(SCC(=O)c3ccc(Br)cc3)nnc2-c2ccncc2)cc1	none (no result: Mtb FBA inh, RecA splice inh, Mtb bLac sens, GDH-TPI inh)
C[C@@H]1OCN(C)[C@H]2C[C@H]3c4[nH]c5cccc(-c6ccc7c(c6)OCO7)c5c4CCN3C[C@@H]12	none (no result: Mtb FBA inh, RecA splice inh, Mtb bLac sens, GDH-TPI inh)
CCCCCCNC(=O)C1CSCCS(=O)(=O)N1Cc1ccc(C)cc1 (stereo not given)	none (no result: Mtb FBA inh, RecA splice inh, Mtb bLac sens, GDH-TPI inh)
Cc1cccc(N=NC(=S)NNc2cccc(C)c2)c1	Mtb FBA inh active (no result: RecA splice inh, Mtb bLac sens)
CC(=O)c1ccc(N2CCN(C(=O)c3ccc4[nH]c(C)c(C)c4c3)CC2)cc1	GDH-TPI inh 35.4 (no result: RecA splice inh)
CCN1CCN(CCCNC(=O)c2ccc3c(c2)N(Cc2ccccc2)CCS3)CC1	Mtb FBA inh 170
COC(=O)c1ccc(C(=O)OC)c(NC(=O)CCS(=O)(=O)Cc2ccccc2)c1	none
CC(C)OC(=O)/C(=C\C=C\c1ccccc1)NC(=O)c1ccccc1	GDH-TPI inh 46
Cc1ccc(C(=O)N2CCN(c3cccc(Cl)c3)CC2)cc1C	GDH-TPI inh 30.8
CCC(=O)Nc1ccc2oc(-c3cccc(C)c3)nc2c1	Mtb FBA inh 139 (no result: RecA splice inh)
C=CCn1c(O)c(/C=N/NC(=O)CCCC)c(=O)[nH]c1=S	none (no result: RecA splice inh)
COc1cccc(-n2c(SCC(=O)N3CCOCC3)nnc2-c2c[nH]c3ccccc23)c1	none
O=C(CCl)Nc1cccc(Oc2cnccn2)c1	none
Cc1cc(N/N=C/c2ccc(O)cc2O)nc(-n2nc(C)cc2C)n1	GDH-TPI inh 36
COc1ccc(N2CCN(C(=O)c3ccc4[nH]c(C)c(C)c4c3)CC2)cc1	none
CC(=O)N1CCN(c2ccc(N3CCN(C(C)=O)[C@H](C)C3)c(C)c2)[C@@H](C)C1	none (no result: Mtb FBA inh, RecA splice inh, Mtb bLac sens, GDH-TPI inh)
CCCN1CCCCC(NC(=O)c2cccs2)C1=O (stereo not given)	none (no result: Mtb FBA inh, RecA splice inh, Mtb bLac sens, GDH-TPI inh)
Cc1c(C(=O)OCC(=O)N2CCCC(C)C2)oc2ccccc12 (stereo not given)	none
O=C(COc1ccccc1Br)c1ccc(O)cc1O	GDH-TPI inh 44.3
CCCN(CC1CC1)C(=O)c1ccc(CNC(=O)c2cccc(Br)c2)cc1	none (no result: Mtb FBA inh, RecA splice inh, Mtb bLac sens, GDH-TPI inh)
Cc1n[nH]c(C)c1S(=O)(=O)NCCc1ccccc1F	none (no result: Mtb FBA inh, RecA splice inh, Mtb bLac sens, GDH-TPI inh)
CCOc1ccc(NC(=O)c2ccc3c(c2)N(C)CCS3)cc1	none (no result: RecA splice inh, Mtb bLac sens)
COc1ccccc1-c1c(C)oc2c(CN3CCOCC3)c(O)ccc2c1=O	Mtb FBA inh active
CC(=O)c1ccc(N2CCN(C(=O)c3ccc(Cl)c(NC4=NC5CS(=O)(=O)CC5S4)c3)CC2)cc1 (stereo not given)	GDH-TPI inh 42
CCn1c(=NC(=O)c2cccc(N3C(=O)CCC3=O)c2)sc2c(C)ccc(OC)c21	GDH-TPI inh 38
CCOC(=O)C(C)(C)CC#CCN(CC#Cc1ccccc1)S(=O)(=O)c1ccc(C)cc1	none (no result: Mtb FBA inh, RecA splice inh, Mtb bLac sens, GDH-TPI inh)
N#Cc1nc(-c2ccccc2F)oc1N1CCCCC1	Mtb FBA inh active
O=C(CNC(=O)c1ccc(F)cc1)N/N=C/c1ccc(O)c([N+](=O)[O-])c1	GDH-TPI inh 37
COC(=O)C1=C(C)N(Cc2ccccc2C(F)(F)F)C(=NCc2ccc(C(F)(F)F)cc2)NC1c1cccc(C(F)(F)F)c1 (stereo not given)	none (no result: Mtb FBA inh, RecA splice inh, Mtb bLac sens, GDH-TPI inh)
Cc1cc(Br)c2c(c1)/C(=C/C(=O)c1cccs1)C(=O)N2	RecA splice inh 78.1
C#CCn1c2ccccc2c(=O)n1C(C)CBr (stereo not given)	none (no result: Mtb FBA inh, RecA splice inh, Mtb bLac sens, GDH-TPI inh)
N#C/C(=C\c1ccc(OCC(N)=O)cc1)C(=O)NC1CC1	GDH-TPI inh 45
CCNc1oc(-c2cccc3ccccc23)nc1C#N	Mtb FBA inh active
O=C(N/N=C/c1ccc([N+](=O)[O-])o1)c1ccccc1NS(=O)(=O)c1cccs1	RecA splice inh 40.0, GDH-TPI inh 32.5
N#CCCCCn1ccc(NC(=O)c2ccc(Cl)cc2O)n1	GDH-TPI inh 32
CC(C)C(OC(=O)/C=C/c1ccc2c(c1)OCO2)C(=O)NC(N)=O (stereo not given)	GDH-TPI inh 41.5
Cc1ccccc1NC(=O)c1cc(-c2ccco2)nc2ccccc12	none (no result: RecA splice inh, Mtb bLac sens)
COc1cccc(-c2nnc(NC(=O)c3cccs3)s2)c1	GDH-TPI inh 35
O=C(c1ccc(F)cc1Cl)N(Cc1ccccn1)CC1CCCO1 (stereo not given)	none (no result: Mtb FBA inh, RecA splice inh, Mtb bLac sens, GDH-TPI inh)
COc1ccc(-c2cc3nc(-c4ccccc4)cc(N4CCN(C(=O)c5ccccc5)CC4)n3n2)cc1	none (no result: RecA splice inh, Mtb bLac sens)
CCOC(=O)[C@]12CCCCC/C=C\1N(CCc1ccc(Cl)cc1)C(=O)[C@H]2CC(=O)N1CCN(C(=O)C2CC2)CC1	none (no result: Mtb FBA inh, RecA splice inh, Mtb bLac sens, GDH-TPI inh)
CN(C)c1cccc(/C=C2\CC3(OC(=O)c4ccccc4)CCCN2C3)c1 (stereo not given)	none (no result: Mtb FBA inh, RecA splice inh, Mtb bLac sens, GDH-TPI inh)
COc1ccc(C(=O)N/C(=C\c2cn(C)c3ccccc23)C(=O)N2CCN(C)CC2)cc1	GDH-TPI inh 43
COC1=C[C@H](C(=O)NC2CCN(Cc3ccccc3)CC2)C(C)C(c2ccccc2)CC1=O (stereo not given in full)	none (no result: Mtb FBA inh, RecA splice inh, Mtb bLac sens, GDH-TPI inh)
